# Laboratory results from PubChem BioAssay (NCI).
# Compounds without any hit were thinned out: in the full panel of roughly 83,000, 20% have a hit.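 Assay: single dose, 48 h. Readout: percent growth (0 = no net growth; negative = cell death). Active: <10.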 Calls of active or inactive are those of the source.
# Legend:
# Experiment in all cases: NCI-60 one-dose screen, 48 h (100 = growth as untreated, 0 = no growth, -100 = all killed)
# Settings in all cases: 10 µM
# [1] = test system: HCT-15 colon
# [2] = test system: HT29 colon
# [3] = test system: SNB-75 CNS
# [4] = test system: SNB-19 CNS
# [5] = test system: U251 CNS
# [6] = test system: PC-3 prostate
# [7] = test system: SK-MEL-5 melanoma
# [8] = test system: UACC-62 melanoma
# [9] = test system: LOX IMVI melanoma
# [10] = test system: SK-MEL-28 melanoma
SMILES,growth [1],growth [2],growth [3],growth [4],growth [5],growth [6],growth [7],growth [8],growth [9],growth [10]
CCc1nn2c(-c3cc(OC)c(OC)c(OC)c3)c(-c3cc(OC)c(OC)c(OC)c3)nc2s1,77.9% (inactive),69.6% (inactive),-25.6% (active),61.9% (inactive),58.1% (inactive),82.9% (inactive),89.7% (inactive),63.1% (inactive),85.1% (inactive),85.8% (inactive)
CN(C)CCCN(Cc1ccccc1O)C(=S)Nc1ccc(Cl)cc1,93% (inactive),106% (inactive),79.5% (inactive),94.7% (inactive),101% (inactive),93.8% (inactive),91.3% (inactive),108% (inactive),98.4% (inactive),109% (inactive)
C=CCc1cc(Nc2c3ccc(Cl)cc3nc3ccc(OC)cc23)cc(CN(CC)CC)c1O,9.53% (active),3.04% (active),13% (inactive),20.6% (inactive),12.5% (inactive),9.79% (active),-92.7% (active),19.1% (inactive),-32.9% (active),39.1% (inactive)
COc1ccc2oc(=O)cc(C3c4ccc([nH]4)C(c4cc(=O)oc5ccc(OC)cc45)c4ccc([nH]4)C(c4cc(=O)oc5ccc(OC)cc45)c4ccc([nH]4)C(c4cc(=O)oc5ccc(OC)cc45)c4ccc3[nH]4)c2c1 (stereo not given),-62.4% (active),-41.5% (active),19.3% (inactive),26% (inactive),1.28% (active),30.4% (inactive),-4.6% (active),-8.02% (active),-60.4% (active),1.37% (active)
COc1cc(Nc2ccnc(N3CCN(c4ccnc5cc(Cl)ccc45)CC3)n2)cc(OC)c1,9.9% (active),-15.1% (active),-13.9% (active),39.1% (inactive),12.6% (inactive),3.31% (active),-55.2% (active),-21.6% (active),3.24% (active),11.9% (inactive)
Cc1cc(O)c(C2=NN(c3ccc(S(N)(=O)=O)cc3)C(c3ccc(N(C)C)cc3)C2)c(C)c1Cl (stereo not given),80.5% (inactive),52.7% (inactive),78.7% (inactive),107% (inactive),78.3% (inactive),13.6% (inactive),79.6% (inactive),64.8% (inactive),82.8% (inactive),90.2% (inactive)
CCOC(=O)c1c(C(F)(F)F)n([O-])c2ccc(OC)cc2[n+]1=O,23.7% (inactive),48.1% (inactive),11.8% (inactive),25.8% (inactive),26.6% (inactive),-3.79% (active),-29.4% (active),22.8% (inactive),31.2% (inactive),60.8% (inactive)
COc1nc2c(c(=O)[nH]1)C(c1ccc(Oc3ccnc4cc(Cl)ccc34)c(OC)c1)C=C(c1cc(OC)c(OC)c(OC)c1)N2 (stereo not given),98.8% (inactive),89.8% (inactive),91.9% (inactive),89.1% (inactive),97.4% (inactive),87.2% (inactive),95.1% (inactive),95.9% (inactive),95.5% (inactive),116% (inactive)
Cn1cnc([N+](=O)[O-])c1/C=C1\Oc2ccc(Cl)cc2C1=O,78.4% (inactive),78.4% (inactive),83.6% (inactive),107% (inactive),97.2% (inactive),79.3% (inactive),91.8% (inactive),91.1% (inactive),73% (inactive),105% (inactive)
COc1ccc(Cn2cc3c(c2-c2ccccc2)CC(C)(C)c2cnoc2-3)cc1,34.8% (inactive),12.5% (inactive),13.1% (inactive),55.2% (inactive),43.8% (inactive),28.8% (inactive),13.1% (inactive),54.6% (inactive),35.1% (inactive),58.7% (inactive)
COC(=O)c1ccc(Cn2ccc(=O)[nH]c2=O)cc1,101% (inactive),99.5% (inactive),90.6% (inactive),110% (inactive),112% (inactive),98.4% (inactive),109% (inactive),105% (inactive),98.4% (inactive),111% (inactive)
CCOC(=O)/C(C#N)=C(/C)C1CC1,98.6% (inactive),112% (inactive),87.7% (inactive),110% (inactive),100% (inactive),97.3% (inactive),99.6% (inactive),107% (inactive),106% (inactive),106% (inactive)
C[n+]1c(/C=C/c2c[nH]c3ccccc23)ccc2ccccc21,90.7% (inactive),49.2% (inactive),90.9% (inactive),68.4% (inactive),69.9% (inactive),52.1% (inactive),59.2% (inactive),54.2% (inactive),60.5% (inactive),84.8% (inactive)
Cc1ccc(/C=C2\CN(Cc3cn(CCNc4ccnc5cc(Cl)ccc45)nn3)C/C(=C\c3ccc(C)cc3)C2=O)cc1,-29.4% (active),-45.1% (active),18.1% (inactive),-29.8% (active),-73.7% (active),-32.4% (active),-90.5% (active),-58.4% (active),-82.9% (active),-83.5% (active)
O=S(=O)(NC1c2ccccc2Oc2ccccc21)c1ccccc1,91.8% (inactive),92.2% (inactive),88.4% (inactive),105% (inactive),91.9% (inactive),88.2% (inactive),102% (inactive),97.8% (inactive),87.5% (inactive),101% (inactive)
COc1ccc(-c2nsc3c2NC(=O)CC3c2ccc(Cl)cc2)cc1 (stereo not given),86.3% (inactive),89.8% (inactive),91.2% (inactive),95.9% (inactive),93.3% (inactive),82% (inactive),81.8% (inactive),73.4% (inactive),90.4% (inactive),103% (inactive)
COc1cc(C(=O)n2nc(N)c3c(C)cc(C)nc32)cc(OC)c1OC,33.2% (inactive),24% (inactive),57.9% (inactive),98.4% (inactive),72.1% (inactive),81.2% (inactive),73.8% (inactive),80.5% (inactive),54% (inactive),97.6% (inactive)
COc1cc(C)c2sc3ccccc3c(=O)c2c1NCCN(C)C,39.3% (inactive),16.3% (inactive),50.5% (inactive),65.2% (inactive),44.8% (inactive),53.4% (inactive),36.9% (inactive),-90.3% (active),26.4% (inactive),54.1% (inactive)
CCOc1nc(-c2ccccc2)cc2c(O)c(C(=O)N/N=C/c3ccc(OC)cc3)[nH]c(=O)c12,110% (inactive),108% (inactive),91.7% (inactive),96.9% (inactive),100% (inactive),88% (inactive),53.5% (inactive),104% (inactive),114% (inactive),114% (inactive)
C[N+]1(CC2CO2)CCCCCC1 (stereo not given),94.9% (inactive),112% (inactive),92.9% (inactive),104% (inactive),107% (inactive),102% (inactive),98.1% (inactive),102% (inactive),105% (inactive),104% (inactive)
CCCCC(=O)N(c1ccc(Nc2c3ccccc3nc3cc([N+](=O)[O-])ccc23)cc1)S(C)(=O)=O,76.3% (inactive),79% (inactive),66.1% (inactive),69.5% (inactive),64.2% (inactive),52% (inactive),69% (inactive),75.8% (inactive),52.5% (inactive),105% (inactive)
COc1ccc(-c2csc(-c3cc(Cl)cc(Cl)c3Cl)n2)cc1,89.2% (inactive),101% (inactive),91.6% (inactive),103% (inactive),93.3% (inactive),95% (inactive),29.2% (inactive),63% (inactive),83.1% (inactive),107% (inactive)
COC(=O)C1(C(=O)OC)C2C(=O)C3C(C21)C3(C(=O)OC(C)(C)C)C(=O)OC(C)(C)C (stereo not given),108% (inactive),112% (inactive),88.5% (inactive),110% (inactive),104% (inactive),90.2% (inactive),100% (inactive),112% (inactive),103% (inactive),107% (inactive)
Oc1ccc(Cn2cc3c(c2-c2ccccc2)CCc2cnoc2-3)cc1,100% (inactive),94% (inactive),91.9% (inactive),99.2% (inactive),88.9% (inactive),87.3% (inactive),89.9% (inactive),70.3% (inactive),88.7% (inactive),101% (inactive)
